From PubChem BioAssay (NCI) come the findings set out here.

This is part of a sample that, as a whole, favours compounds with a hit. Of some 83,000 tested, about 20% had one in any assay.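 Results are percent growth after 48 hours of single-concentration exposure. 100 means growth as in untreated cells, lower positive values show inhibition; negative values down to -100 show cell death.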 A number with no mark means an inactive call. Active and inactive are the calls of the source. Rule for the calls: active = growth percent below 10; inactive = the rest.

Test systems include NCI-H23 lung; NCI-H226 lung; NCI-H322M lung; HOP-62 NSCLC; NCI-H460 lung; HOP-92 NSCLC; NCI-H522 lung; A549/ATCC NSCLC; 786-0 renal; COLO 205 colon; DU-145 prostate; K-562 leukemia; MALME-3M melanoma; MDA-MB-231 breast; SF-268 CNS; SF-295 CNS; SF-539 CNS; UACC-257 melanoma; M14 melanoma.
Holding throughout (assay): NCI-60 one-dose screen, 48 h (100 = growth as untreated, 0 = no growth, -100 = all killed)
Common to all, as to conditions: 10 µM unless noted

With `CC(N)C(=O)NNc1n[nH]c(=S)n1N` (configuration not stated), the growth was 100% in the test on NCI-H23 lung; 97.1% in the test with NCI-H226 lung; 92% in the test on NCI-H322M lung; 106% in the test on HOP-62 NSCLC; 103% in the test with NCI-H460 lung; 94.6% in the test with HOP-92 NSCLC. Besides, the growth with NCI-H522 lung is 98%; in the test on A549/ATCC NSCLC it was 102%; in the test with 786-0 renal it was 95.8%; in the test with COLO 205 colon, 111%; in the test on DU-145 prostate, 109%; with K-562 leukemia, 107%. In addition, the growth with MALME-3M melanoma is 94%; in the test with MDA-MB-231 breast, 105%; with SF-268 CNS it was 94.2%; in the test on SF-295 CNS, 94.7%; in the test on SF-539 CNS, 100%; in the test on UACC-257 melanoma it was 98.8%. In addition, the growth in the test with M14 melanoma is 95.2%.

`Cc1cccc(Oc2ccc(Nc3ncnc4ccc(NC(=O)CN(C)C)cc34)cc2Cl)c1`: the growth is 78.4% with NCI-H23 lung; 93.1% in the test with NCI-H226 lung; 17.4% in the test on NCI-H322M lung; 59.3% in the test with HOP-62 NSCLC; 0.249% (active) in the test with NCI-H460 lung; 23.5% in the test on HOP-92 NSCLC. The growth was 30% in the test with NCI-H522 lung; 40.4% with A549/ATCC NSCLC; 47.9% in the test with 786-0 renal; -15.8% (active) with COLO 205 colon; 34.5% in the test on DU-145 prostate; -8.94% (active) in the test on K-562 leukemia. Also, the growth with MALME-3M melanoma is 25.9%; in the test with MDA-MB-231 breast, 41.1%; with SF-268 CNS, 54.8%; with SF-295 CNS, 58.4%; with SF-539 CNS it was 59.9%; with UACC-257 melanoma, 81.8%. Also, the growth in the test on M14 melanoma is -77.1% (active).

With `COc1ccc(NC(=O)c2sc3nc(C)c(C(=O)CCc4cccc(OC)c4)cc3c2N)cc1`, the growth was 81.1% with NCI-H23 lung; 89.7% in the test on NCI-H226 lung; 40.1% in the test on NCI-H322M lung; 70.8% in the test with HOP-62 NSCLC; 1.32% (active) in the test with NCI-H460 lung; 88.4% in the test with HOP-92 NSCLC. For the same molecule, the growth was 78.7% in the test on NCI-H522 lung; 30.2% in the test on A549/ATCC NSCLC; 78.5% in the test with 786-0 renal; 44.1% in the test on COLO 205 colon; 71.7% in the test with DU-145 prostate; 20% in the test with K-562 leukemia. Also, the growth in the test on MALME-3M melanoma is 62.5%; in the test on MDA-MB-231 breast, 85.8%; in the test with SF-268 CNS it was 80.2%; in the test with SF-295 CNS, 15.7%; with SF-539 CNS it was 72%; in the test with UACC-257 melanoma it was 89%. Moreover, the growth in the test on M14 melanoma is 70.1%.

Turning to `COc1cc2ncnc(Nc3ccc(C(=O)/C=C/c4ccc(C(F)(F)F)cc4F)cc3)c2cc1OC`, the growth was 99.5% in the test on NCI-H23 lung; 92.7% in the test on NCI-H226 lung; 99.7% with NCI-H322M lung; 144% with HOP-62 NSCLC; 108% in the test with NCI-H460 lung; 113% in the test with HOP-92 NSCLC. Moreover, the growth in the test on NCI-H522 lung is 98.3%; in the test with A549/ATCC NSCLC, 95.2%; with 786-0 renal it was 85.6%; in the test on COLO 205 colon it was 160%; with DU-145 prostate, 107%; in the test with K-562 leukemia it was 58.4%. Besides, the growth in the test with MALME-3M melanoma is 106%; with MDA-MB-231 breast it was 90.7%; in the test with SF-268 CNS, 96.2%; with SF-295 CNS, 95.8%; in the test with SF-539 CNS, 93.7%; in the test on UACC-257 melanoma, 111%. Moreover, the growth in the test on M14 melanoma was 97.9%.

Take `CC(=O)O[C@H]1CC[C@@]2(C)[C@@H](CC[C@@H]3[C@@H]2CC[C@@]2(C)[C@H]3CC[C@]2(O)C(C)=O)C1`: the growth with NCI-H23 lung was 101%; in the test on NCI-H226 lung it was 89.8%; in the test with NCI-H322M lung, 91.9%; in the test with HOP-62 NSCLC it was 95.3%; in the test on NCI-H460 lung it was 105%; in the test with HOP-92 NSCLC, 101%. For the same molecule, the growth with NCI-H522 lung is 96.8%; with A549/ATCC NSCLC, 92.1%; in the test on 786-0 renal it was 98.1%; in the test on COLO 205 colon it was 107%; with DU-145 prostate, 115%; in the test on K-562 leukemia, 100%. Moreover, the growth is 99.5% in the test on MALME-3M melanoma; 100% in the test on MDA-MB-231 breast; 106% in the test on SF-268 CNS; 94.4% with SF-295 CNS; 100% with SF-539 CNS; 109% in the test on UACC-257 melanoma. The growth in the test with M14 melanoma was 99.3%.

Take `C=Cc1cc[n+](CCCCCCCCCCCC)cc1`: the growth in the test on NCI-H23 lung is 102%; with NCI-H226 lung, 103%; in the test with NCI-H322M lung it was 114%; with HOP-62 NSCLC, 111%; with NCI-H460 lung, 98.3%; in the test with HOP-92 NSCLC, 134%. Further, the growth in the test with NCI-H522 lung is 110%; in the test on A549/ATCC NSCLC, 103%; with 786-0 renal it was 106%; with COLO 205 colon, 118%; in the test with DU-145 prostate, 105%; with K-562 leukemia it was 93.8%. The growth was 111% in the test on MALME-3M melanoma; 99.9% in the test on MDA-MB-231 breast; 99.7% with SF-268 CNS; 106% in the test with SF-295 CNS; 104% in the test with SF-539 CNS; 111% in the test with UACC-257 melanoma. In addition, the growth in the test on M14 melanoma was 102%.

Take `Nc1nnc2cc(Cl)ccc2n1`: the growth is 110% in the test on NCI-H23 lung; 92% with NCI-H226 lung; 94.5% in the test on NCI-H322M lung; 115% with HOP-62 NSCLC; 115% in the test on NCI-H460 lung; 65.6% in the test with HOP-92 NSCLC. In addition, the growth in the test on NCI-H522 lung was 94.7%; with A549/ATCC NSCLC it was 108%; in the test on 786-0 renal, 129%; in the test with COLO 205 colon, 103%; in the test on DU-145 prostate it was 105%; with K-562 leukemia, 83.9%. Further, the growth in the test with MALME-3M melanoma is 126%; in the test with MDA-MB-231 breast it was 96.9%; in the test with SF-268 CNS it was 112%; with SF-295 CNS it was 140%; in the test on SF-539 CNS, 111%; in the test on UACC-257 melanoma, 127%. Besides, in the test with M14 melanoma, the growth is 113%.

For `CC(C)(O)C1CCCN1C(=O)c1ccccc1I` (configuration not stated), the growth with NCI-H23 lung was 94.6%; in the test with NCI-H226 lung, 89.4%; in the test with NCI-H322M lung it was 101%; with HOP-62 NSCLC, 95.4%; with NCI-H460 lung, 85.8%; with HOP-92 NSCLC, 58.6%. The growth was 83.9% in the test with NCI-H522 lung; 92.1% in the test on A549/ATCC NSCLC; 87.7% in the test on 786-0 renal; 105% in the test with COLO 205 colon; 111% in the test with DU-145 prostate; 83.5% in the test with K-562 leukemia. In addition, the growth in the test with MALME-3M melanoma was 109%; with MDA-MB-231 breast, 84%; with SF-268 CNS, 91.5%; in the test on SF-295 CNS, 84.4%; in the test on SF-539 CNS it was 105%; in the test with UACC-257 melanoma, 104%. In addition, the growth in the test with M14 melanoma was 95.1%.
